# Results from PubChem BioAssay (EPA / NIEHS).
# Values joined by “and” are separate entries in the source; they are usually repeats but may differ in a detail not shown here. Equal values may be shown once. Records with an inconclusive call do not appear. Some compounds were tested as several samples or in several runs, with calls that do not always agree. Active and inactive are the calls of the source. Rule for the calls, unless noted: active = hit-call score of the fitted dose curve at least 0.9, where 1 is the maximum; inactive = score below 0.9.
# Experiments:
# [1] = molecular target: Myc proto-oncogene protein (Homo sapiens) (UniProt P01106); test: ATG_Myc_CIS: Attagene CIS-FACTORIAL HepG2 Assay for human Myelocytomatosis (Myc) Proto-Oncogene Transcription Factor (AID 2282990); details: HepG2, Attagene cis-reporter transcription factor activity; actives raise or lower the signal
# How it was run: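 After 24 h chemical treatment of HepG2 cells carrying multiplexed cis-regulated reporter constructs, reporter transcripts quantified by RT-PCR and capillary electrophoresis of fluorescent fragments. Gain or loss fitted against DMSO baseline.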
# [2] = ATG_NF_kB_CIS: Attagene CIS-FACTORIAL HepG2 Assay for human Nuclear Factor Kappa B (NF-kB) (AID 2282991); details: HepG2 Attagene cis-factorial NF-kB reporter mRNA; actives raise or lower the signal
# How it was run: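 Transient MRTU transfection of human HepG2 liver cells → 24 h chemical exposure → total RNA, oligo(dT) RT → PCR, 6-FAM primer extension, HpaI digest 2 h 37 C → CE fragment analysis. Bidirectional fitting, DMSO negative control.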
# [3] = ATG_NRF2_ARE_CIS: Attagene CIS-FACTORIAL HepG2 Assay for human Nuclear Factor Erythroid 2 Related Factor 2 (NFR2) response to Antioxidant Response Elements (ARE) (AID 2282992); details: HepG2 Attagene ARE/NRF2 reporter, transcription factor activity; actives raise or lower the signal;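 for AC50: reporter mRNA level measured by RT-PCR and capillary electrophoresis fluorescence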
# How it was run: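 HepG2 cells transiently transfected with multiplexed cis-element reporter constructs, 24 h after chemical dosing; reporter mRNA quantified by RT-PCR, fluorescent primer extension, HpaI digestion and capillary electrophoresis. Bidirectional fit relative to DMSO.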
# [4] = ATG_Oct_MLP_CIS: Attagene CIS-FACTORIAL HepG2 Assay for human Octamer-Binding Transcription Factor (Oct) (AID 2282993); details: HepG2 Attagene cis-factorial Oct reporter, mRNA; actives raise or lower the signal
# How it was run: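 Transient MRTU transfection of HepG2 → 24 h compound treatment → RNA isolation, reverse transcription, PCR → 6-FAM primer extension, HpaI digest → capillary electrophoresis. Activity fitted both directions against DMSO.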
# [5] = molecular target: Cellular tumor antigen p53 (Homo sapiens) (UniProt P04637); test: ATG_p53_CIS: Attagene CIS-FACTORIAL HepG2 Assay for human p53 Transcription Factor (AID 2282994); details: HepG2 p53 cis-element reporter, Attagene mRNA; actives raise or lower the signal
# How it was run: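 HepG2 cells transiently transfected with cis-regulated multiple reporter transcription units, dosed 24 h. Reporter mRNA measured by RT-PCR, 6-FAM primer extension, HpaI digestion and capillary electrophoresis; bidirectional fit relative to DMSO.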
# [6] = molecular target: human Peroxisome Proliferator-activated Receptor alpha (PPARa), PPARA (gene 5465) (UniProt Q07869); test: ATG_PPARa_TRANS: Attagene TRANS-FACTORIAL HepG2 Assay for human Peroxisome Proliferator-activated Receptor alpha (PPARa) (AID 2283001; active = hit-call score of the fitted dose curve at least 0.9, where 1 is the maximum;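 for AC50: potency for gain of reporter signal over DMSO so agonist or activator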)
# How it was run: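 Read-out is fluorescence of reporter cDNA fragments resolved by capillary electrophoresis after RT-PCR. Human HepG2 liver cells carried transfected PPARa-Gal4 chimera and GAL4-UAS reporter units, treated 24 h; activity scored as increase over DMSO.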
# [7] = molecular target: human Peroxisome Proliferator-activated Receptor delta (PPARd), PPARD (gene 5467) (UniProt Q03181); test: ATG_PPARd_TRANS: Attagene TRANS-FACTORIAL HepG2 Assay for human Peroxisome Proliferator-activated Receptor delta (PPARd) (AID 2283002; active = hit-call score of the fitted dose curve at least 0.9, where 1 is the maximum)
# How it was run: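 Read-out is induced reporter mRNA, quantified by RT-PCR with fluorescent labelling and capillary electrophoresis after 24 h dosing. Cells are HepG2 transiently carrying multiple GAL4-UAS reporter units driven by exogenous NR-GAL4 chimeras; DMSO serves as baseline.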
# [8] = molecular target: Nuclear receptor subfamily 1 group I member 2 (Homo sapiens) (UniProt O75469); test: ATG_PXR_TRANS: Attagene TRANS-FACTORIAL HepG2 Assay for human Pregnane X Receptor (PXR) (AID 2283008; active = hit-call score of the fitted dose curve at least 0.9, where 1 is the maximum)
# How it was run: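 HepG2 cells transiently transfected with GAL4-UAS reporter units and PXR-Gal4 chimera, exposed 24 h. Reporter mRNA quantified by RT-PCR, fluorescent labelling, HpaI digestion and capillary electrophoresis; gain of signal vs DMSO.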
# [9] = molecular target: Retinoic acid receptor alpha (Homo sapiens) (UniProt P10276); test: ATG_RARa_TRANS: Attagene TRANS-FACTORIAL HepG2 Assay for human Retinoic Acid Receptor alpha (RARa) (AID 2283005; active = hit-call score of the fitted dose curve at least 0.9, where 1 is the maximum)
# How it was run: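 Reporter transcripts, measured by RT-PCR with fluorescent labeling and capillary electrophoresis after 24 h dosing, reflect activity of an exogenous human RARa–GAL4 fusion in transiently transfected HepG2. Fitted for increase relative to DMSO.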
# [10] = molecular target: Peroxisome proliferator-activated receptor gamma (Homo sapiens) (UniProt P37231); test: ATG_PPARg_TRANS: Attagene TRANS-FACTORIAL HepG2 Assay for human Peroxisome Proliferator-activated Receptor-gamma (PPARg) (AID 2283007; active = hit-call score of the fitted dose curve at least 0.9, where 1 is the maximum)
# How it was run: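 Transient transfection of HepG2 with GAL4-UAS-driven reporter units; chemical dosing 24 h; total RNA → oligo(dT) RT → PCR with reporter primers → 6-FAM primer extension → HpaI digest 2 h 37 C → capillary electrophoresis. Positive direction vs DMSO.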
# [11] = molecular target: human RAR-related Orphan Receptor gamma (RORg), RORC (gene 6097) (UniProt P51449); test: ATG_RORg_TRANS: Attagene TRANS-FACTORIAL HepG2 Assay for human RAR-related Orphan Receptor gamma (RORg) (AID 2283011; active = hit-call score of the fitted dose curve at least 0.9, where 1 is the maximum)
# How it was run: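 HepG2 cells transiently transfected with GAL4-UAS reporter units and chimeric RORg-Gal4 construct; after 24 h chemical exposure, reporter mRNA measured by RT-PCR with fluorescent capillary electrophoresis, gain of signal fitted against DMSO.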
# [12] = BSK_3C_uPAR: BioMAP Diversity Plus: 3C Assay for Urokinase-type plasminogen activator receptor (uPAR) Biomarker Activity (AID 2282998); details: BioMAP 3C HUVEC, uPAR biomarker ELISA; actives raise or lower the signal
# How it was run: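 ELISA readout of uPAR on human vascular endothelium (umbilical vein primary cells), taken 24 h after chemical dosing. Increases and decreases are both fitted relative to DMSO vehicle.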
# [13] = BSK_3C_VCAM1: BioMAP Diversity Plus: 3C Assay for Vascular cell adhesion molecule 1 (VCAM1) Biomarker Activity (AID 2282999); details: BioMAP 3C HUVEC, VCAM1 ELISA, cytokine-stimulated; actives raise or lower the signal
# How it was run: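 Endothelial cells from human umbilical vein are treated with test chemical. At 24 h, VCAM-1 is measured by ELISA, and responses in either direction are fitted relative to DMSO.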
# [14] = BSK_4H_Eotaxin3: BioMAP Diversity Plus: 4H Assay for Eotaxin 3 Biomarker Activity (AID 2283000); details: primary human endothelial cells (HUVEC); actives raise or lower the signal;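 note: CCL26 protein level quantified by ELISA in parallel with SRB cytotoxicity check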
# How it was run: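 Eotaxin-3 (CCL26) levels were measured by ELISA in HUVEC primary cultures 24 h post-dosing. Gain or loss of signal was fitted in both directions, with DMSO serving as baseline and negative control.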
# [15] = read-out: Intercellular Adhesion Molecule 1 (ICAM1), ICAM1 (gene 3383); test: BSK_3C_ICAM1: BioMAP Diversity Plus: 3C Assay for Intercellular Adhesion Molecule 1 (ICAM1) Biomarker Activity (AID 2283003); details: primary human endothelial cells (HUVEC); actives raise or lower the signal
# How it was run: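 HUVEC primary cells stimulated under 3C conditions; ICAM1 measured by ELISA 24 h after compound dosing. Curves fitted bidirectionally against the DMSO baseline. Overt cytotoxicity checked by SRB staining of parallel cultures.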
# [16] = BSK_3C_Proliferation: Cell Proliferation Assessment in the BioMAP Diversity Plus: 3C Assay (AID 2283006); details: primary human endothelial cells (HUVEC)
# How it was run: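 Subconfluent HUVEC (3C system) cultured with chemical; relative cell number read at 48 h by sulforhodamine B total-protein staining (0.1% SRB after 10% TCA fixation, 560 nm). Bidirectional fit relative to DMSO.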
# [17] = molecular target: human Retinoic Acid Receptor beta (RARb), RARB (gene 5915) (UniProt P10826); test: ATG_RARb_TRANS: Attagene TRANS-FACTORIAL HepG2 Assay for human Retinoic Acid Receptor beta (AID 2283004; active = hit-call score of the fitted dose curve at least 0.9, where 1 is the maximum)
# How it was run: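 HepG2 cells were transiently transfected with GAL4-UAS reporter units that report activity of exogenous chimeric NR-Gal4 proteins, then exposed to compound for 24 h. Reporter mRNA was quantified by RT-PCR with capillary electrophoresis fluorescence, as gain of signal over DMSO.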
# [18] = molecular target: human Retinoic Acid Receptor gamma (RARg), RARG (gene 5916) (UniProt P13631); test: ATG_RARg_TRANS: Attagene TRANS-FACTORIAL HepG2 Assay for human Retinoic Acid Receptor gamma (RARg) (AID 2283009; active = hit-call score of the fitted dose curve at least 0.9, where 1 is the maximum)
# How it was run: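 HepG2 transiently transfected with GAL4-UAS reporter units and chimeric NR-Gal4 constructs; 24 h compound exposure. Reporter mRNA quantified by RT-PCR, FAM labeling, HpaI digestion and capillary electrophoresis; gain-of-signal versus DMSO.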
# [19] = molecular target: human RAR-related Orphan Receptor beta (RORb), RORB (gene 6096) (UniProt Q92753); test: ATG_RORb_TRANS: Attagene TRANS-FACTORIAL HepG2 Assay for human RAR-related Orphan Receptor beta (RORb) (AID 2283010; active = hit-call score of the fitted dose curve at least 0.9, where 1 is the maximum)
# How it was run: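 HepG2 cells transiently transfected with GAL4-UAS reporter units expressing chimeric NR-Gal4 protein; reporter mRNA measured 24 h after dosing by RT-PCR, 6-FAM labelling and capillary electrophoresis. Gain-of-signal fitted relative to DMSO baseline.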
# Retinoic acid receptor alpha (Homo sapiens), sequence (P10276 whole entry, looked up, the tested form may be a part): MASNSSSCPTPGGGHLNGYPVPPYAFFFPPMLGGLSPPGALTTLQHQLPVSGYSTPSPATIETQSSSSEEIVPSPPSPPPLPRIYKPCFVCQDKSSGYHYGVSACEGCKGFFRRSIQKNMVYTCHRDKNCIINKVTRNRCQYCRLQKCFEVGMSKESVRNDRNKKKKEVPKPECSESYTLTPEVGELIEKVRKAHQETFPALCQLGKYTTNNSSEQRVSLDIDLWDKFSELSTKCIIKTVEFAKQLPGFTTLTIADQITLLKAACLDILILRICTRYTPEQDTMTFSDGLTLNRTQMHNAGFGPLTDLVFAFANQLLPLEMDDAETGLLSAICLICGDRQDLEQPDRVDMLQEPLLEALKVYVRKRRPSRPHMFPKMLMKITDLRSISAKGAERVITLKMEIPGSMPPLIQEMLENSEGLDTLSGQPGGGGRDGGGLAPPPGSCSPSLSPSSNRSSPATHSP
# human RAR-related Orphan Receptor gamma (RORg), RORC (gene 6097), sequence (P51449 whole entry, looked up, the tested form may be a part): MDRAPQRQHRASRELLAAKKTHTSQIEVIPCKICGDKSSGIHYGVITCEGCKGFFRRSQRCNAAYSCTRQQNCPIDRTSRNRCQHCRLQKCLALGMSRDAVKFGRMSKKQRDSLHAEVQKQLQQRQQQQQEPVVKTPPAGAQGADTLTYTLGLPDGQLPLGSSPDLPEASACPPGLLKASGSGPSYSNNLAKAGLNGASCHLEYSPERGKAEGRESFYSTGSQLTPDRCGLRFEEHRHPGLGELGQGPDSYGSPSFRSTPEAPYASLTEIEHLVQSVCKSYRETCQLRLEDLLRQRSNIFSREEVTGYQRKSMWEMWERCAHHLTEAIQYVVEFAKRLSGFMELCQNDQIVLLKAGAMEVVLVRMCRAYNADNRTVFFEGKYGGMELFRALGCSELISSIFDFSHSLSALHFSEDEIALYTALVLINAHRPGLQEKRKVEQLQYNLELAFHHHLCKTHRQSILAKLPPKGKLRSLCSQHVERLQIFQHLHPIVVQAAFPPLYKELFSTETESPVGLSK
# human Peroxisome Proliferator-activated Receptor alpha (PPARa), PPARA (gene 5465), sequence (Q07869 whole entry, looked up, the tested form may be a part): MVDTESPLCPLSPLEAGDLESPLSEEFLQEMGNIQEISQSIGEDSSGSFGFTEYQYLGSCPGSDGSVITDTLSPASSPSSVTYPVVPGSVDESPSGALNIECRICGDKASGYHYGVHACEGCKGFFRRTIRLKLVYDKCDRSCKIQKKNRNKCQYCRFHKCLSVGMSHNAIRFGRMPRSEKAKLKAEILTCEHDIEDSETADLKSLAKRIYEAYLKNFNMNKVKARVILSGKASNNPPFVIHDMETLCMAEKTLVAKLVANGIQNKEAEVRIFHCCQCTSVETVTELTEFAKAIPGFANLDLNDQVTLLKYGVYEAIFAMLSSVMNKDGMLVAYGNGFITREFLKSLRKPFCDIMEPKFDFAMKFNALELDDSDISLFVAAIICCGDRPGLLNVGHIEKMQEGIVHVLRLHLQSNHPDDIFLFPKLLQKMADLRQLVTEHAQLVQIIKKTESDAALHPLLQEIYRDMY
# human Peroxisome Proliferator-activated Receptor delta (PPARd), PPARD (gene 5467), sequence (Q03181 whole entry, looked up, the tested form may be a part): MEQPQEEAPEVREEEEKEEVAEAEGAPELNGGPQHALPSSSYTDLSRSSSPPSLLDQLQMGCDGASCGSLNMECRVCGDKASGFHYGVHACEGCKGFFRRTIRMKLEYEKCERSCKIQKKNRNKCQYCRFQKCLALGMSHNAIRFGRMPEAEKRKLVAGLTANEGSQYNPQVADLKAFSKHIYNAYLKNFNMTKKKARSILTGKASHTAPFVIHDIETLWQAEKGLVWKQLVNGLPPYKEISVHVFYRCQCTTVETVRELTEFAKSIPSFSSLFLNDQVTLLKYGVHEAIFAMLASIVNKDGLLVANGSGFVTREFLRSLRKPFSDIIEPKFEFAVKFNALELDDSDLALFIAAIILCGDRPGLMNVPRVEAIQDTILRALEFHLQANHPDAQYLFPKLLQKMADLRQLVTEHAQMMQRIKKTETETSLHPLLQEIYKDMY
# Nuclear receptor subfamily 1 group I member 2 (Homo sapiens), sequence (O75469 whole entry, looked up, the tested form may be a part): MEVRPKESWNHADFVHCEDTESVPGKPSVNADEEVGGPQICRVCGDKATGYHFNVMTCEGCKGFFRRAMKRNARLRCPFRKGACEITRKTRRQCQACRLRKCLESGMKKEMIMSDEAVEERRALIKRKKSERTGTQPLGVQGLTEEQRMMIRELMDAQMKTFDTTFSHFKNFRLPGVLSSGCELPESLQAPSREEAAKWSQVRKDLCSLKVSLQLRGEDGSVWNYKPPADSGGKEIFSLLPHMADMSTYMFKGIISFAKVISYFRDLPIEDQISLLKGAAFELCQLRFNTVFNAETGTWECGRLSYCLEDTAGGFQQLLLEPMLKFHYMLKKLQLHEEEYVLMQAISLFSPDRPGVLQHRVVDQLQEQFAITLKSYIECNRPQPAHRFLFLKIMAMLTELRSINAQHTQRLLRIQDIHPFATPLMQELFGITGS
# human RAR-related Orphan Receptor beta (RORb), RORB (gene 6096), sequence (Q92753 whole entry, looked up, the tested form may be a part): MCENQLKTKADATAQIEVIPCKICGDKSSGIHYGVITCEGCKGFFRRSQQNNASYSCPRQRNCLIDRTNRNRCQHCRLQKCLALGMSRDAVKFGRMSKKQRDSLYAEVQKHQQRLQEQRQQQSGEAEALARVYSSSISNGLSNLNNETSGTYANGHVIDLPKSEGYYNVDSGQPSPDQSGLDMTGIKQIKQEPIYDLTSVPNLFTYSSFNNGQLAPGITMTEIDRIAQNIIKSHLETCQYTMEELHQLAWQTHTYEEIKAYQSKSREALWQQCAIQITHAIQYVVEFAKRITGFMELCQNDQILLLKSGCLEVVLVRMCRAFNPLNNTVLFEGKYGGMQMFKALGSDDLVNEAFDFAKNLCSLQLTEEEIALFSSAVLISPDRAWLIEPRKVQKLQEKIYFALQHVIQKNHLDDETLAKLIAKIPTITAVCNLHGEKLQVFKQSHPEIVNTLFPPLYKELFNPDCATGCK
# human Retinoic Acid Receptor gamma (RARg), RARG (gene 5916), sequence (P13631 whole entry, looked up, the tested form may be a part): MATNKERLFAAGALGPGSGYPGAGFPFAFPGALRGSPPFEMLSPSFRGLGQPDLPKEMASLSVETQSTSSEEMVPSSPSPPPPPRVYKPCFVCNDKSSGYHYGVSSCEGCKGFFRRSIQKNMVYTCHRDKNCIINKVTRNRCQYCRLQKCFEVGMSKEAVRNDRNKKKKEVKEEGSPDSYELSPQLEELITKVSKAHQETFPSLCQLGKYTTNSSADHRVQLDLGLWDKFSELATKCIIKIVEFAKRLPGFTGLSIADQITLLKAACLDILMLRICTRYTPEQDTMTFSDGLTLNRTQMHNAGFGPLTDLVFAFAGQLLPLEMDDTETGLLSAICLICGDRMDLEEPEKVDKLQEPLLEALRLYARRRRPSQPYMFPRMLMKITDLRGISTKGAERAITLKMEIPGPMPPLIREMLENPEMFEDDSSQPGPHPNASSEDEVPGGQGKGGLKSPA
# Peroxisome proliferator-activated receptor gamma (Homo sapiens), sequence (P37231 whole entry, looked up, the tested form may be a part): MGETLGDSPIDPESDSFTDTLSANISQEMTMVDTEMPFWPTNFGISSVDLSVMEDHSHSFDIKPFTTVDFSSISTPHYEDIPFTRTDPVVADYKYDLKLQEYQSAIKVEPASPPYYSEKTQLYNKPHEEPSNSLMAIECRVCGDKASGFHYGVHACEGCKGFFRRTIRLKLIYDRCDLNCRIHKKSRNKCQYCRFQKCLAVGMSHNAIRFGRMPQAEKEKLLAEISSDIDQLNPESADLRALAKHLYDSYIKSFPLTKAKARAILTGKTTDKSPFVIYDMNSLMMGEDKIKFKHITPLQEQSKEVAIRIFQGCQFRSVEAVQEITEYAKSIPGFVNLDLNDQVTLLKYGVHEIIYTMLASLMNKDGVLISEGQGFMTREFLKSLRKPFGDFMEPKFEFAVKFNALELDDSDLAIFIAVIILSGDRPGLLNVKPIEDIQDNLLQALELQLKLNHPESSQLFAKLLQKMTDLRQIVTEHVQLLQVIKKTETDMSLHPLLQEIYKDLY
# Cellular tumor antigen p53 (Homo sapiens), sequence (P04637 whole entry, looked up): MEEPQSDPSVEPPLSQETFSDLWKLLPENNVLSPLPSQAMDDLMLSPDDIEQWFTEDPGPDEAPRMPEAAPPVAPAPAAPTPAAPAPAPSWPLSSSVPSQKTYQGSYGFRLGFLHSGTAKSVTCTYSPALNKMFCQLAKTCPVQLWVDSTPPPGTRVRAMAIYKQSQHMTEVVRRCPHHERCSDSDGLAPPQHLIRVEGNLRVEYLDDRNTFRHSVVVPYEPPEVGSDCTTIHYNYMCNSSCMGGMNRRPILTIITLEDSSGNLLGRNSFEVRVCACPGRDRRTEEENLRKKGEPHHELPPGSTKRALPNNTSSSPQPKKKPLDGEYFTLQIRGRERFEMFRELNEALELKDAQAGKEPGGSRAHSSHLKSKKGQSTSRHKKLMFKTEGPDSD
# Myc proto-oncogene protein (Homo sapiens), sequence (P01106 whole entry, looked up, the tested form may be a part): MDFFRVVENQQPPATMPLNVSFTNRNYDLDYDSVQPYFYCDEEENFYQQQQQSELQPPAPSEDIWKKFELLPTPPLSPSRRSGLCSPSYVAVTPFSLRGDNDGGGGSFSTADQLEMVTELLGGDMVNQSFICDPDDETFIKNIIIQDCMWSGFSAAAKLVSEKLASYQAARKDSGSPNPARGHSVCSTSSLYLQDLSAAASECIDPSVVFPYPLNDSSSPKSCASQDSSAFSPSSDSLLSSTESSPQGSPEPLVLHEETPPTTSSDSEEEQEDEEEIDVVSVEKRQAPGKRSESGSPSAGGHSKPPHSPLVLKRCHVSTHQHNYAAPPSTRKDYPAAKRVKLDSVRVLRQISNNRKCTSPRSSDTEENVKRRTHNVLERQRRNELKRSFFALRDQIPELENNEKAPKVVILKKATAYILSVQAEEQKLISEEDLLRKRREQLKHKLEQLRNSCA
smiles,measurement,setting,value
CCCCCCc1ccc(N)cc1,outcome,[1],inactive
same,outcome,[2],inactive
same,AC50,[3],2.51 µM (active)
same,outcome,[4],inactive
same,AC50,[5],6.32 µM (active)
same,outcome,[6],inactive
same,outcome,[7],inactive
same,outcome,[8],inactive
CC1CCC(C(=O)O)CC1 (stereo not given),outcome,[1],inactive
same,outcome,[2],inactive
same,outcome,[3],inactive
same,outcome,[4],inactive
same,outcome,[5],inactive
same,outcome,[7],inactive
same,outcome,[9],inactive
same,outcome,[10],inactive
CC(C)CCOCCC(C)C,outcome,[1],inactive
same,outcome,[2],inactive
same,outcome,[3],inactive
same,outcome,[4],inactive
same,outcome,[5],inactive
same,outcome,[9],inactive
same,outcome,[11],inactive
C[C@]12CC[C@@H]3c4ccc(O)cc4CC[C@H]3[C@@H]1CC[C@@H]2OC(=O)CCC1CCCC1,outcome,[1],inactive
same,outcome,[2],inactive
same,AC50,[3],21.5 µM (active)
same,outcome,[4],inactive
same,outcome,[5],inactive
same,outcome,[6],inactive
same,outcome,[7],inactive
same,outcome,[8],inactive
same,outcome,[11],inactive
Cc1cc(C(C)(C)C)c(O)c(C(C)(C)C)c1,AC50,[1],51 µM (active) and 92.8 µM (active)
same,outcome,[2],inactive
same,AC50,[3],57.7 µM (active) and 60 µM (active)
same,AC50,[4],33.4 µM (active) and 89.4 µM (active)
same,outcome,[5],inactive
same,outcome,[7],inactive
same,outcome,[10],inactive
same,AC50,[8],27.3 µM (active)
same,outcome,[8],inactive
OCC(CO)(CBr)CBr,outcome,[1],inactive
same,outcome,[2],inactive
same,outcome,[3],inactive
same,outcome,[4],inactive
same,outcome,[12],inactive
same,outcome,[13],inactive
same,outcome,[14],inactive
same,outcome,[15],inactive
same,outcome,[16],inactive
Brc1ccc(Oc2ccc(Br)cc2Br)cc1,outcome,[1],inactive
same,outcome,[2],inactive
same,outcome,[3],inactive
same,outcome,[4],inactive
same,outcome,[5],inactive
same,outcome,[6],inactive
same,outcome,[10],inactive
same,outcome,[11],inactive
CCCC=O,outcome,[1],inactive
same,outcome,[2],inactive
same,outcome,[3],inactive
same,outcome,[4],inactive
same,outcome,[5],inactive
same,outcome,[17],inactive
same,outcome,[9],inactive
same,outcome,[8],inactive
same,outcome,[18],inactive
same,outcome,[19],inactive
same,outcome,[11],inactive
CCCCCCCCC1CCC(=O)O1 (stereo not given),outcome,[1],inactive
same,outcome,[2],inactive
same,outcome,[3],inactive
same,outcome,[4],inactive
same,outcome,[5],inactive
same,outcome,[6],inactive
same,outcome,[7],inactive
same,outcome,[10],inactive
same,outcome,[8],inactive
same,outcome,[19],inactive
same,outcome,[11],inactive
c1ccc2c(c1)CCC2,outcome,[1],inactive
same,outcome,[2],inactive
same,outcome,[3],inactive
same,outcome,[4],inactive
same,outcome,[5],inactive
same,outcome,[6],inactive
same,outcome,[18],inactive
same,outcome,[11],inactive
O=C(C=C(O)C(F)(F)F)C(F)(F)F,outcome,[1],inactive
same,outcome,[2],inactive
same,outcome,[3],inactive
same,outcome,[4],inactive
same,outcome,[5],inactive
same,outcome,[10],inactive
same,outcome,[8],inactive
same,outcome,[18],inactive
CCCCCCCCCCCCOC(=O)c1cc(O)c(O)c(O)c1,outcome,[1],inactive
same,outcome,[2],inactive
same,AC50,[3],2.95 µM (active)
same,AC50,[4],11.1 µM (active)
same,outcome,[5],inactive
same,AC50,[6],43.9 µM (active)
same,outcome,[9],inactive
same,AC50,[8],10.6 µM (active)
same,outcome,[18],inactive
